Source: PubChem
An excerpt weighted towards active compounds, which were near 6.7% of everything screened.
C diff HTS – C. difficile growth inhibition | hit rate 0.25% among 86,000 | AID 1259249 | growth activity, negative = inhibition, % at 16 µg/mL (by protocol) | Clostridium difficile clinical isolate growth, OD600, 24 h; active compounds read low;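 active = mean growth activity at or below -80% and every replicate also at or below -80%; inconclusive = mean at or below -80% but some replicate above -80%; inactive = mean growth activity above -80%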;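 also: 0% = DMSO wells and -100% = levofloxacin 16 µg/mL wells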
T cruzi growth-1 – blocks T. cruzi growth in NIH3T3 culture; T. cruzi beta-gal in NIH3T3, GalScreen luminescence, 90 h; hit rate 5.9% among 77,000; inhibition, % at 8.34 µM;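 active = mean inhibition above about 93%, with at least 55% of replicates each passing it, limit read from the data, passing the limit was not always enough; inconclusive = only one of those two conditions holds; inactive = neither condition holds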
Pf Dd2 inh – P. falciparum Dd2 growth inhibition. hit rate 2.3% among 94,000. SYBR Green, 72 h; active compounds read low. activity change, % at 10 µM; in the data active = activity change below about -80%; inconclusive = no clear call, values can overlap the other calls
T cruzi growth-2 – blocks T. cruzi growth in NIH3T3 host cells. shares compounds with T cruzi growth-1. T. cruzi beta-gal in NIH3T3, GalScreen luminescence, 90 h. inhibition, % at 8.35 µM. hit rate 72% among 5,600;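 active = mean replicate inhibition above about 95% and at least 55% of replicates individually reaching it, limit read from the data; inconclusive = only one of the two criteria is met; inactive = neither criterion is met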
T cruzi growth-3 – Trypanosoma cruzi proliferation inhibition | inhibition, % at 2.09 µM | T. cruzi beta-gal in NIH3T3, GalScreen luminescence, 90 h | shares compounds with T cruzi growth-1 | hit rate 21% among 5,600;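 active = mean inhibition above about 95%, with at least 55% of replicates also reaching it, limit read from the data; inconclusive = meets just one of the two conditions; inactive = meets neither condition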;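 also: plate controls were neutral control median for no effect and positive control median for full effect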
3T3 cytotox – cytotoxicity in mouse NIH/3T3 fibroblasts; shares compounds with T cruzi growth-1; NIH/3T3 viability, CellTiter-Glo ATP luminescence, 90 h; cytotoxicity (signal decrease), % at 8.35 µM; hit rate 14% among 5,600; AID 651742;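 active = mean signal decrease across replicates above about 35% based on untreated-well scatter, with enough replicates individually passing, limit read from the data; inconclusive = no rule stated though some were filed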;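 also: 0% = median of neutral control wells and 100% = median of positive control wells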
NIH3T3 tox 2 – kills mouse NIH/3T3 fibroblasts; inhibition, % at 24.9 µM; hit rate 56% among 5,600; NIH/3T3 viability, CellTiter-Glo ATP luminescence, 90 h; shares compounds with T cruzi growth-1;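 active = mean loss of cell viability signal at or above a set limit, and enough replicates individually reaching it; inconclusive = meets only the mean limit or only the replicate share; inactive = meets neither condition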;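 also: 0% = median of neutral control wells and 100% = median of positive control wells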
* hit, by the source's call; ? = inconclusive; / = not tested or not shown.

SMILES | C diff HTS | T cruzi growth-1 | Pf Dd2 inh | T cruzi growth-2 | T cruzi growth-3 | 3T3 cytotox | NIH3T3 tox 2
COc1ccc(CN(C)C[C@H]2OCCCC[C@@H](C)Oc3ccc(NC(=O)Nc4ccc5c(c4)OCO5)cc3C(=O)N([C@@H](C)CO)C[C@@H]2C)cc1 | / | 93.7 | -56.9 | / | / | / | /
COc1ccccc1S(=O)(=O)N[C@H]1CC[C@H](CCn2cc(C3CC3)nn2)O[C@H]1CO | 6.5 | / | 7.4 | / | / | / | /
Cc1noc(C)c1C(=O)N(C)C[C@H]1OCc2ccccc2-c2ccccc2C(=O)N([C@H](C)CO)C[C@H]1C | 2.2 | ? | -9.8 | 75.4 | 4.0 | -7.0 | 9.6
C[C@H](CO)N1C[C@H](C)[C@@H](CN(C)C(=O)Nc2cccc3ccccc23)OCCCC[C@H](C)Oc2ccc(NS(C)(=O)=O)cc2C1=O | -5.8 | -9.8 | -22.9 | / | / | / | /
C[C@@H]1CCCCO[C@H](CN(C)Cc2ccc3c(c2)OCO3)[C@H](C)CN([C@H](C)CO)C(=O)c2cc(NS(=O)(=O)c3cn(C)cn3)ccc2O1 | -1.6 | -2.9 | -9.0 | / | / | / | /
C[C@H](CO)N1C[C@H](C)[C@@H](CN(C)C(=O)Nc2cccc3ccccc23)OCCCC[C@H](C)Oc2ccc(NC(=O)Nc3cccc4ccccc34)cc2C1=O | / | 1.5 | -63.5 | / | / | / | /
Cc1ccc(S(=O)(=O)N(C)C[C@@H]2OCCCC[C@H](C)Oc3ccc(NC(=O)C4CCCCC4)cc3C(=O)N([C@@H](C)CO)C[C@@H]2C)cc1 | / | 55.5 | -74.0 | / | / | / | /
CCC(=O)N1[C@H](CN(C(C)C)S(C)(=O)=O)[C@@H](c2ccccc2)[C@@H]1CO | 10.9 | 18.3 | 5.4 | / | / | / | /
C[C@H](CO)N1C[C@H](C)[C@@H](CN(C)Cc2ccc(-c3ccccc3)cc2)Oc2ccc(NS(=O)(=O)c3ccccc3)cc2C1=O | 28.6 | 33.7 | 11.1 | / | / | / | /
CC(C)NC(=O)N(C)C[C@@H]1Oc2ccc(NC(=O)CCCCCC(=O)Nc3ccccc3N)cc2C(=O)N([C@H](C)CO)C[C@H]1C | -1.8 | / | 8.8 | / | / | / | /
C[C@@H]1CN([C@H](C)CO)S(=O)(=O)c2ccc(C#CC3CCCC3)cc2O[C@H]1CN(C)S(C)(=O)=O | / | 43.2 | -10.2 | / | / | / | /
C[C@H](CO)N1C[C@H](C)[C@H](CN(C)C(=O)Nc2cc(F)ccc2F)Oc2cc(-c3ccc(C#N)cc3)ccc2S1(=O)=O | 47.6 | 74.7 | -48.8 | / | / | / | /
O=C(Cc1ccccn1)N[C@H]1C=C[C@H](CC(=O)N2CCCCC2)O[C@H]1CO | 3.6 | -10.6 | -15.8 | / | / | / | /
COc1ccc2c3c([nH]c2c1)[C@@H](CO)N(C(=O)C1CCOCC1)CC31CN(Cc2cccc(F)c2)C1 | 58.3 | / | -28.7 | / | / | / | /
CO[C@H]1CN(C)C(=O)c2ccc(NS(=O)(=O)c3ccccc3C)cc2OC[C@H](C)NC[C@@H]1C | 0.7 | / | 29.4 | / | / | / | /
COc1ccc(C#Cc2ccc([C@H]3[C@@H](CO)N4CCCCN(C(=O)c5ccncc5)C[C@@H]34)cc2)cc1 | -19.6 | 116.4* | 5.9 | 103.6* | 63.6 | 22.6 | 26.0
CC(C)CC#Cc1ccc2c(c1)O[C@@H](CN(C)C(=O)CC1CC1)[C@@H](C)CN([C@@H](C)CO)S2(=O)=O | 2.9 | / | -36.7 | / | / | / | /
O=C(C1CCOCC1)N1CC(=O)N2[C@H](C1)[C@H](c1ccc(C#Cc3cccc(F)c3)cc1)[C@@H]2CO | 55.2 | / | -7.4 | / | / | / | /
C[C@@H]1CN([C@@H](C)CO)C(=O)c2cc(NS(=O)(=O)c3ccc(Cl)cc3)ccc2O[C@H]1CN(C)Cc1ccc(C(F)(F)F)cc1 | 23.8 | 84.7 | 1.8 | / | / | / | /
Cc1noc(C)c1S(=O)(=O)Nc1ccc2c(c1)C(=O)N([C@H](C)CO)C[C@H](C)[C@H](CN(C)Cc1ccc(C(F)(F)F)cc1)OCCCC[C@H](C)O2 | 20.1 | 101.2* | -64.1 | 97.1* | 105.4* | 29.4 | 104.7*
C[C@@H]1CCCCO[C@H](CN(C)C)[C@H](C)CN([C@@H](C)CO)C(=O)c2cc(NC(=O)Nc3cccc4ccccc34)ccc2O1 | -1.2 | 73.9 | -37.3 | / | / | / | /
C[C@@H]1CN([C@@H](C)CO)C(=O)c2cc(NC(=O)Nc3ccc4c(c3)OCO4)ccc2O[C@@H](C)CCCCO[C@H]1CN(C)C(=O)Nc1cccc2ccccc12 | 10.0 | 23.4 | -41.8 | / | / | / | /
COc1ccc(CN(C)C[C@H]2OCCCC[C@H](C)Oc3ccc(NC(=O)Nc4ccc(OC)cc4)cc3C(=O)N([C@@H](C)CO)C[C@@H]2C)cc1 | / | 109.9* | 29.9 | 111.9* | 63.1 | 14.7 | 103.9*
C[C@@H]1CN([C@@H](C)CO)S(=O)(=O)c2ccc(C3=CCCCC3)cc2O[C@@H]1CN(C)C(=O)C1CCCCC1 | -10.5 | 119.2* | 12.4 | 104.6* | 93.1 | 33.5 | 105.9*
C[C@@H]1CN([C@H](C)CO)C(=O)c2cccc(NC(=O)C3CCOCC3)c2O[C@@H]1CN(C)S(=O)(=O)c1ccccc1 | 4.8 | / | 7.0 | / | / | / | /
SMILES | C diff HTS | T cruzi growth-1 | Pf Dd2 inh | T cruzi growth-2 | T cruzi growth-3 | 3T3 cytotox | NIH3T3 tox 2
CC(C)CC#Cc1ccc2c(c1)O[C@@H](CN(C)C(=O)C1CCCCC1)[C@@H](C)CN([C@H](C)CO)S2(=O)=O | -7.2 | 114.5* | -44.1 | 95.7* | 116.1* | 1.5 | 104.7*
O=C(c1ccc(F)cc1)N1CCCCN2[C@H](C1)[C@H](c1ccc(C#CC3(O)CCCC3)cc1)[C@@H]2CO | -0.7 | 43.8 | 20.4 | / | / | / | /
C[C@@H]1CCCCO[C@@H](CN(C)C(=O)Nc2cccc3ccccc23)[C@H](C)CN([C@@H](C)CO)C(=O)c2cc(NS(=O)(=O)c3ccc(Cl)cc3)ccc2O1 | -4.6 | 98.3* | -5.6 | 106.6* | 117.0* | -24.9 | -16.7
C[C@@H]1CN([C@@H](C)CO)C(=O)Cc2cc(NS(C)(=O)=O)ccc2O[C@H]1CN(C)Cc1ccc(C(=O)Nc2ccccc2N)cc1 | 3.5 | 47.9 | 8.1 | / | / | / | /
COc1cccc(-c2ccc([C@@H]3[C@@H](CO)N4CCCCN(C(=O)NC(C)C)C[C@@H]34)cc2)c1 | -2.4 | 99.6* | 1.5 | 102.1* | 24.1 | -9.1 | ?
Cc1ccc(S(=O)(=O)N(C)C[C@H]2OCc3ccccc3-c3c(n(C)c4ccccc34)C(=O)N([C@H](C)CO)C[C@H]2C)cc1 | / | 61.6 | -7.9 | / | / | / | /
O=C(C[C@@H]1C[C@@H]2c3cc(NS(=O)(=O)c4ccc(F)cc4)ccc3O[C@@H]2[C@@H](CO)O1)N1CCc2ccccc2C1 | -7.6 | 114.6* | -64.3 | 99.6* | 13.1 | 15.9 | 13.2
COc1ccccc1-c1cn(CC[C@H]2CC[C@H](NC(=O)Cc3ccccn3)[C@@H](CO)O2)nn1 | 1.1 | -26.1 | -22.1 | / | / | / | /
COc1cccc(C#Cc2ccc3c(c2)O[C@@H](CN(C)S(=O)(=O)c2ccccc2F)[C@@H](C)CN([C@H](C)CO)S3(=O)=O)c1 | 10.8 | 100.6* | -40.6 | 106.3* | 60.6 | 18.6 | ?
O=C(C[C@@H]1C=C[C@H](NS(=O)(=O)c2ccc(F)cc2)[C@H](CO)O1)N1CCC(Cc2ccccc2)CC1 | 0.1 | 42.1 | 17.0 | / | / | / | /
